Assay results: PubChem BioAssay AID1069 (NMMLSC, 2008)
Active and inactive are the calls of the source.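 Rule for the calls: active = high combined rank on largest and smallest cell-count-weighted shift across three tests, rank score above 45, floors 50 and 25 (some results past the limit were not filed as active); inactive = the rest.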

assay: activators of LNCaP cell differentiation, retest, confirmation, side scatter shift, flow cytometry (AID 1069); conditions: 4 d, at 100 µM, stronger effect = higher value;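 note: LNCaP human prostate cancer cells in low-serum medium with charcoal-stripped FBS; percent of cells with raised granularity gated so DMSO controls show 10%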

Row | Structure (SMILES) | side scatter shift
1 | COc1ccc(N2CCN(CCCNC(=O)c3cc4sccc4n3C)CC2)cc1 | 51.6% (active)
2 | Cc1oc(-c2ccccc2F)nc1CN1CCC(C(=O)NCc2cccs2)CC1 | 39.3% (inactive)
3 | Cc1cccc(OCCn2c(=O)n(C)c3ccccc32)c1 | 26.7% (inactive)
4 | O=C1c2ccccc2C(Nc2ccc3c(c2)OCO3)N1Cc1ccc2c(c1)OCO2 (stereo unspecified) | 23.6% (inactive)
5 | O=C(CCCCCn1c(=O)[nH]c2ccccc2c1=O)NCCCN1CCN(c2ccccc2F)CC1 | 27.8% (inactive)
6 | COc1ccc(Cc2noc(-c3ccc(C)cc3)n2)cc1 | 21.4% (inactive)
7 | COc1ccc(-c2cc(C(F)(F)F)nc(N3CCN(Cc4ccccc4)CC3)n2)cc1OC | 51.3% (active)
8 | Oc1c(CN2CCCCC2)cc(COCc2ccccc2)c2cccnc12 | 5.7% (active)
9 | COCCn1cc(C(=O)N2CCCC(C)C2)c2c3ccccc3n(C)c2c1=O (stereo unspecified) | 22.8% (inactive)
10 | COc1ccc(CC(=O)Nc2ccc(-c3nnc(-c4ccc(C)cc4)o3)cc2)cc1 | 33.3% (inactive)
11 | Cc1oc(-c2ccc(Cl)cc2)nc1CN1CCCC(C(=O)NCc2ccco2)C1 (stereo unspecified) | 22.2% (inactive)
12 | CCN(CCCNS(=O)(=O)c1ccc2c(c1)oc(=O)n2C)c1cccc(C)c1 | 22.2% (inactive)
13 | CCN1CCN(CCNC(=O)C2CCCN(Cc3nc(-c4cccc(Cl)c4)oc3C)C2)CC1 (stereo unspecified) | 14.3% (inactive)
14 | Cn1c(C(=O)NCCCN2CCN(c3cccc(Cl)c3)CC2)cc2c(=O)n(C)c3ccccc3c21 | 69.6% (active)
15 | Cn1nc(-c2ccc(Cl)cc2)c2cc(C(=O)NCCCN3CCOCC3)sc21 | 63.6% (active)
16 | Cc1oc(-c2ccc(Cl)cc2)nc1CN1CCCC(C(=O)N2CCN(C(=O)c3ccco3)CC2)C1 (stereo unspecified) | 42.1% (inactive)
17 | Cc1oc(-c2ccccc2F)nc1CN1CCC(C(=O)NC2CCCCCCC2)CC1 | 16.7% (inactive)
18 | Cc1oc(-c2ccc(Cl)cc2)nc1CN1CCCC(C(=O)NCc2cccnc2)C1 (stereo unspecified) | 25% (inactive)
19 | Cc1ccc(C(=O)/C=C/Nc2cccc(O)c2)cc1 | 35.3% (inactive)

Row | Structure (SMILES) | side scatter shift
20 | CCN(CCNC(=O)C1CCN(Cc2nc(-c3cccc(Cl)c3)oc2C)CC1)c1ccccc1 | 66.7% (inactive)
21 | Cn1nc(-c2ccc(Cl)cc2)c2cc(C(=O)NCCCN3CCCC3)sc21 | 31.6% (active)
22 | COc1ccc(-c2noc(-c3cc(Cl)ccc3Cl)n2)cc1OC | 49.4% (inactive)
23 | Cc1ccccc1-c1nc(CN2CCCC(C(=O)NCCCN3CCOCC3)C2)c(C)o1 (stereo unspecified) | 72.4% (active)
24 | C=CCn1c(=N)n(CC(O)COc2ccccc2OC)c2ccccc21 (stereo unspecified) | 13.8% (inactive)
25 | CCCCOC(=O)Nc1cc(C(=O)OC)ccc1C(=O)OC | 21% (inactive)
26 | Cc1oc(-c2ccc(Cl)cc2)nc1CN1CCC(C(=O)NCc2cccnc2)CC1 | 30% (inactive)
27 | O=C(c1ccc(COCC(F)(F)F)o1)N1CCCCCC1 | 16.9% (inactive)
28 | COc1ccc(-c2cc(-c3ccc(F)cc3)nc(N3CCN(C)CC3)n2)cc1 | 33.3% (inactive)
29 | CCn1c(=O)cc(SCC(=O)N2CCN(C3CCCCC3)CC2)c2ccccc21 | 16.7% (inactive)
30 | CCOC(=O)N1CCC(NC(=O)c2cc3c(-c4cccc(OC)c4)nn(C)c3s2)CC1 | 7.7% (inactive)
31 | CCN1CCN(c2cc(C)c3cc(NC(=O)c4ccc(Br)o4)ccc3n2)CC1 | 2.8% (active)
32 | Cc1onc(-c2ccccc2Cl)c1C(=O)N(C)C1CCCCC1 | 16% (inactive)
33 | CC1CCCCN1CCNC(=O)c1cc2c(-c3ccccc3F)nn(C)c2s1 (stereo unspecified) | 42.4% (inactive)
34 | CCn1c(=S)ccc2ccc(OC)cc21 | 12.9% (inactive)
35 | CCn1c(=O)cc(SCC(=O)NCCCN2CCN(c3ccccc3F)CC2)c2ccccc21 | 0% (active)
36 | CCN(CC)CCNC(=O)c1ccc(N2CCCCC2)c(NS(=O)(=O)c2ccc(C)cc2)c1 | 17.6% (inactive)
37 | Cn1c(=O)[nH]c(=O)c2c1nc(Br)n2CCCSc1nc2ccccc2o1 | 0% (inactive)
38 | Cc1oc(-c2cccc(Cl)c2)nc1CN1CCC(C(=O)NCCCN2CCCC2=O)CC1 | 15.1% (inactive)

same assay, conditions: 4 d, side scatter shift, at 10 µM, stronger effect = higher value

Row | Structure (SMILES) | side scatter shift
39 | COc1ccc(N2CCN(CCCNC(=O)c3cc4sccc4n3C)CC2)cc1 | 6.5%
40 | Cc1oc(-c2ccccc2F)nc1CN1CCC(C(=O)NCc2cccs2)CC1 | 6.3%
41 | Cc1cccc(OCCn2c(=O)n(C)c3ccccc32)c1 | 4.5%
42 | O=C1c2ccccc2C(Nc2ccc3c(c2)OCO3)N1Cc1ccc2c(c1)OCO2 (stereo unspecified) | 6.65%
43 | O=C(CCCCCn1c(=O)[nH]c2ccccc2c1=O)NCCCN1CCN(c2ccccc2F)CC1 | 3%
44 | COc1ccc(Cc2noc(-c3ccc(C)cc3)n2)cc1 | 10.1%
45 | COc1ccc(-c2cc(C(F)(F)F)nc(N3CCN(Cc4ccccc4)CC3)n2)cc1OC | 5.3%
46 | Oc1c(CN2CCCCC2)cc(COCc2ccccc2)c2cccnc12 | 51.2%
47 | COCCn1cc(C(=O)N2CCCC(C)C2)c2c3ccccc3n(C)c2c1=O (stereo unspecified) | 3.2%
48 | COc1ccc(CC(=O)Nc2ccc(-c3nnc(-c4ccc(C)cc4)o3)cc2)cc1 | 6.65%
49 | Cc1oc(-c2ccc(Cl)cc2)nc1CN1CCCC(C(=O)NCc2ccco2)C1 (stereo unspecified) | 12.7%
50 | CCN(CCCNS(=O)(=O)c1ccc2c(c1)oc(=O)n2C)c1cccc(C)c1 | 4.85%
51 | CCN1CCN(CCNC(=O)C2CCCN(Cc3nc(-c4cccc(Cl)c4)oc3C)C2)CC1 (stereo unspecified) | 32.2%
52 | Cn1c(C(=O)NCCCN2CCN(c3cccc(Cl)c3)CC2)cc2c(=O)n(C)c3ccccc3c21 | 5.45%
53 | Cn1nc(-c2ccc(Cl)cc2)c2cc(C(=O)NCCCN3CCOCC3)sc21 | 27.4%
54 | Cc1oc(-c2ccc(Cl)cc2)nc1CN1CCCC(C(=O)N2CCN(C(=O)c3ccco3)CC2)C1 (stereo unspecified) | 3.65%
55 | Cc1oc(-c2ccccc2F)nc1CN1CCC(C(=O)NC2CCCCCCC2)CC1 | 9.45%
56 | Cc1oc(-c2ccc(Cl)cc2)nc1CN1CCCC(C(=O)NCc2cccnc2)C1 (stereo unspecified) | 7.2%
57 | Cc1ccc(C(=O)/C=C/Nc2cccc(O)c2)cc1 | 4.85%

Row | Structure (SMILES) | side scatter shift
58 | CCN(CCNC(=O)C1CCN(Cc2nc(-c3cccc(Cl)c3)oc2C)CC1)c1ccccc1 | 31.2%
59 | Cn1nc(-c2ccc(Cl)cc2)c2cc(C(=O)NCCCN3CCCC3)sc21 | 66.5%
60 | COc1ccc(-c2noc(-c3cc(Cl)ccc3Cl)n2)cc1OC | 7.6%
61 | Cc1ccccc1-c1nc(CN2CCCC(C(=O)NCCCN3CCOCC3)C2)c(C)o1 (stereo unspecified) | 12.8%
62 | C=CCn1c(=N)n(CC(O)COc2ccccc2OC)c2ccccc21 (stereo unspecified) | 2.35%
63 | CCCCOC(=O)Nc1cc(C(=O)OC)ccc1C(=O)OC | 1.25%
64 | Cc1oc(-c2ccc(Cl)cc2)nc1CN1CCC(C(=O)NCc2cccnc2)CC1 | 5.8%
65 | O=C(c1ccc(COCC(F)(F)F)o1)N1CCCCCC1 | 4.95%
66 | COc1ccc(-c2cc(-c3ccc(F)cc3)nc(N3CCN(C)CC3)n2)cc1 | 14.8%
67 | CCn1c(=O)cc(SCC(=O)N2CCN(C3CCCCC3)CC2)c2ccccc21 | 6.55%
68 | CCOC(=O)N1CCC(NC(=O)c2cc3c(-c4cccc(OC)c4)nn(C)c3s2)CC1 | 2.35%
69 | CCN1CCN(c2cc(C)c3cc(NC(=O)c4ccc(Br)o4)ccc3n2)CC1 | 32.8%
70 | Cc1onc(-c2ccccc2Cl)c1C(=O)N(C)C1CCCCC1 | 5.1%
71 | CC1CCCCN1CCNC(=O)c1cc2c(-c3ccccc3F)nn(C)c2s1 (stereo unspecified) | 19.9%
72 | CCn1c(=S)ccc2ccc(OC)cc21 | 1.95%
73 | CCn1c(=O)cc(SCC(=O)NCCCN2CCN(c3ccccc3F)CC2)c2ccccc21 | 33.5%
74 | CCN(CC)CCNC(=O)c1ccc(N2CCCCC2)c(NS(=O)(=O)c2ccc(C)cc2)c1 | 38.6%
75 | Cn1c(=O)[nH]c(=O)c2c1nc(Br)n2CCCSc1nc2ccccc2o1 | 8%
76 | Cc1oc(-c2cccc(Cl)c2)nc1CN1CCC(C(=O)NCCCN2CCCC2=O)CC1 | 2.65%
